In ChEMBL document CHEMBL4513158, “CO-ADD screening of RKDF (India) compounds”:
Potency and affinity values are given separately.

How the values were obtained:
Klebsiella pneumoniae = conditions: Concentration 32 ug.mL-1; ASSAY_TEST Inhibition of Bacterial Growth; detection method Absorption (OD600); MEDIA CAMHB; plate type 384well; NBS; CORNING #3640; time 18 hr
Candida albicans = conditions: 32 ug/mL
Cryptococcus neoformans = conditions: Concentration 32 ug.mL-1; ASSAY_TEST Inhibition of Fungal Growth; detection method Resazurin; Absorption (OD600-OD570); plate type 384well; NBS; CORNING #3640

SMILES	Inhibition (Klebsiella pneumoniae) [%]	Inhibition (Candida albicans) [%]	Inhibition (Cryptococcus neoformans) [%]
C=C[C@H]1[C@H](O[C@@H]2O[C@H](CO)[C@@H](O)[C@H](O)[C@H]2O)OC=C2C(=O)OCC[C@]21O [SWERTIAMARIN]	13.48	14.2	102.17
CN(C)C(=N)NC(=N)N.Cl [METFORMIN HYDROCHLORIDE]	14.76	99	90.72
